High-throughput results deposited in PubChem BioAssay by National Center for Advancing Translational Sciences (NCATS).
Only some compounds are listed: those with a hit (about 7.5% of all), similar ones and a draw of the others.
Luc counter – blocks Kinase-Glo luciferase, a counter-screen artifact | Kinase-Glo luciferase, ATP luminescence, 8 min | Potency, µM (titrated, usually from 38.3 µM), actives largely listed as inhibitors | actives 0.28% (n = 200,000) | AID 1379; further: nearly all actives have a fitted effect of over 60% in size
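Recombinant Kinase-Glo luciferase, 10 uM ATP (linear range), luciferin; imidazole pH 7.2 / KCl / MgCl2 / Tween / BSA buffer; 8 min RT; luminescence.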
FLuc counter – firefly luciferase modulation, counter-screen for miR-21 project | actives 6.9% (n = 360,000) | AID 588342 | purified FLuc, Km substrates, luminescence inhibition | P08659 | Potency, µM (series often up to 57.5 µM), hits mostly inhibitors; further: nearly all actives have a fitted effect of over 55% in size
Target sequence (P08659 whole entry, looked up): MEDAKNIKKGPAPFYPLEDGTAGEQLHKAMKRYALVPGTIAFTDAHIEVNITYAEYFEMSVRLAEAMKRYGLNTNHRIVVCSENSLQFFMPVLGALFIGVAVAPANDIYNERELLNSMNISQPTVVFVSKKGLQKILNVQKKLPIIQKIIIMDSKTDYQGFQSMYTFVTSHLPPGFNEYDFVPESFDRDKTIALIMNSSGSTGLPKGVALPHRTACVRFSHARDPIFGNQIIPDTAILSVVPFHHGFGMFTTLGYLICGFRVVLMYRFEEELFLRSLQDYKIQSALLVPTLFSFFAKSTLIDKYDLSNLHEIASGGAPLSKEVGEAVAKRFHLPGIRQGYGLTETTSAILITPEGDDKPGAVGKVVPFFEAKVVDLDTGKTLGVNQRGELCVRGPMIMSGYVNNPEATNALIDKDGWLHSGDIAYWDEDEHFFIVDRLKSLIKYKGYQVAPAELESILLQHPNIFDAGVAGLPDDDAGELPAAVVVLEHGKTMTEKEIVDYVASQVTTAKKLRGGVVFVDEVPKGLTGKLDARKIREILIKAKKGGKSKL
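Purified P. pyralis luciferase, 10 nM final, with Km-level 10 uM D-luciferin and 10 uM ATP in 50 mM Tris acetate pH 7.5, 10 mM Mg acetate, 0.01% Tween-20, 0.05% BSA; 6-point qHTS titration about 60 µM downward; luminescence read.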
ELG1 genotox – induces genotoxicity in HEK293T cells with luciferase-tagged ELG1; HEK293T ELG1-luciferase reporter, luminescence, 16 h; Potency, µM (titrated, usually from 46 µM), actives largely listed as activators; actives 1.3% (n = 330,000); further: nearly all actives have a fitted effect of over 60% in size
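HEK293T cells expressing luciferase-tagged ELG1 were treated with compound or DMSO for 16 hr at 37°C. Luciferase activity was then read after 30 min with ONE-Glo at room temperature; rising signal flags genetic stress.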
SMN2 splice up – SMN2 splice variant enhancement; actives 2.8% (n = 210,000); HEK293 SMN2-luciferase splicing reporter, luminescence, 30-36 h; Potency, µM (titrated, usually from 46.1 µM), usual class: activators; further: nearly all actives have a fitted effect of over 55% in size
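HEK293 cells carry an SMN2 […]–luciferase reporter in which exon 7 inclusion puts luciferase in frame. Cells were plated 10-12 h before compound addition, then incubated 30-36 h at 37C. ONE-Glo luminescence was read; sodium butyrate at 4.5 mM final served as control.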
Rab9 prom act – Rab9 promoter activation. Huh7 Rab9 promoter-luciferase reporter, luminescence, 24 h. Potency, µM (titrated, usually from 9.22 µM), actives largely listed as activators. actives 2.8% (n = 320,000). AID 485297; further: nearly all actives have a fitted effect of over 60% in size
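Rab9 promoter-driven luciferase in stably transfected Huh7 cells; 1500 cells/well rested 2 h, exposed to compound in DMSO for 24 h at 37 °C, 5% CO2. Luminescence read 10 min after adding luciferase reagent at ambient temperature.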
NPC1 promoter act – activates the NPC1 promoter | Huh7 NPC1 promoter luciferase reporter, 24 h | Potency, µM (titrated, usually from 9.22 µM), usual class: activators | actives 2.4% (n = 320,000); further: nearly all actives have a fitted effect of over 60% in size
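Huh7 reporter cells (NPC1 promoter driving luciferase) are dosed with compound for 24 h at 37 °C, 5% CO2; luciferase detection reagent is then added and luminescence measured after 10 min at ambient temperature.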
Numbers stand for hits; 0 = inactive; ? = inconclusive; - = no result given; [ ] = remark or other dose. The call rests on the fitted dose curve; in most records, active means well fitted curve in the direction sought with a large enough effect; inconclusive means small, poorly fitted or top-dose-only effect, or another doubt; inactive means no such curve, though single readings can be large; an effect the other way counts as inactive or inconclusive.

SMILES	Luc counter	FLuc counter	ELG1 genotox	SMN2 splice up	Rab9 prom act	NPC1 promoter act
CCCC(=O)Nc1nnc(-c2ccc3c(c2)OCO3)s1	-	0	?	-	?	0
CN(C)C(=O)COc1ccc2cc(-c3ccccc3)c(=O)oc2c1	0	?	?	18µM	2µM	4µM
COc1ccc2oc(=O)c(-c3cn4ccc(C)cc4n3)cc2c1	0	?	21µM	0	3.2µM	?
O=C(CCc1nc2ccccc2s1)N1CCN(c2ccccc2)CC1	0	0	0	0	0	0
COc1ccccc1-c1noc(CCC(=O)Nc2cc(C(F)(F)F)ccc2Cl)n1	0	19µM	0	0	0	0
CCC(=O)N1CCc2cc(Br)cc(S(=O)(=O)NCCc3ccccc3Cl)c21	-	0	-	0	-	-
O=C(COc1ccccc1F)OCC(=O)N1CCc2ccccc21	-	?	0	-	?	0
COC(=O)C1=C(C)NC(C)=C(C(=O)OC(C)(C)CN(C)CCC(c2ccccc2)c2ccccc2)C1c1cccc([N+](=O)[O-])c1 (stereo not given)	-	-	-	-	0	0
O=C(Nc1ccccc1)c1cn2ccccc2n1	-	0.95µM	?	-	0.2µM	0.32µM
Cc1nc2c(-c3ccccc3)c(C)nn2c(C)c1CCC(=O)NCc1ccc(F)cc1	-	0	-	0	-	-
Cc1cccc(OCc2nnc(SCC(=O)N(C)C3CCCCC3)o2)c1	-	?	0	-	0	0
O=C(COC(=O)/C=C/c1ccc(OC(F)F)cc1)Nc1cccc(S(=O)(=O)N2CCCC2)c1	-	19µM	0	-	0	0
O=C(OCC(=O)N1CCCc2ccccc21)c1c(F)cccc1F	-	?	0	-	0	0
CC(C)OC(=O)c1ccc(NC(=O)CSc2nc3ncccc3[nH]2)cc1	0	16.9µM	0	0	0	0
CCOC(=O)c1cc(=O)n2nc(-c3ccc(C)cc3)nc2s1	0	3µM	0	0	0	0
CC(C)c1nc2cc(C(=O)N(C)Cc3ccc(F)cc3)ccc2o1	-	?	0	-	?	0
CC(=O)N1CCc2c(sc3c2c(=O)n(-c2ccc(C)cc2)c(=O)n3Cc2ccccc2C)C1	-	0	-	0	-	-
CCOC(=O)c1nc(NCc2ccc(Cl)cc2)c2c(C)noc2n1	-	0	-	-	-	-
COC(=O)c1ccccc1NCC(=O)c1ccc(OC)cc1	-	?	0	-	0	?
COc1ccccc1/C=N\Nc1ccccc1[N+](=O)[O-]	-	1.9µM	9.2µM	-	2µM	?
O=C(Nc1cccc(F)c1)c1ccc2ncsc2c1	-	13.5µM	0	-	3.55µM	2.24µM
O=C(NCCCn1ccnc1)c1cc(-c2cccs2)on1	0	?	?	0	3.2µM	?
Cc1cc(Cl)c2oc(C(=O)N(CCO)Cc3ccccc3)c(C)c2c1	-	0	?	-	0	0
O=C(CN1C(=O)c2ccccc2S1(=O)=O)c1ccc(O)c(O)c1	-	0	0	-	?	0
CCc1ccc(NC(=O)COc2cccc(-n3cnnn3)c2)cc1	-	19µM	0	-	0	0
SMILES	Luc counter	FLuc counter	ELG1 genotox	SMN2 splice up	Rab9 prom act	NPC1 promoter act
COc1ccc(C(c2c(C)[nH]n(-c3ccccc3)c2=O)c2c(C)[nH]n(-c3ccccc3)c2=O)cc1OC	0	19µM	0	0	0	0
Cc1nnc(NC(=O)c2ccc3ccccc3c2)s1	-	11µM	4.6µM	-	1.4µM	1.8µM
COc1ccc2cc3cc(C(=O)Nc4ccccc4C)oc3nc2c1	-	0	-	0	-	-
C[C@H](N)CCCP(=O)(O)O	-	-	-	0	-	-
O=C(Nc1ccc(-c2noc(COc3ccccc3Cl)n2)cc1)c1ccco1	0	10.7µM	?	11.2µM	?	3.16µM
NS(=O)(=O)c1ccc(N/N=C/c2cn(-c3ccccc3)nc2-c2cccs2)c([N+](=O)[O-])c1	0	0	0	0	0	0
CCOC(=O)c1c(NC2=NS(=O)(=O)c3ccccc32)sc2c1CCCCC2	-	0	0	-	?	1.41µM
Cc1cc(N/N=C/c2ccccc2F)nc(NCc2ccccc2)n1	-	15µM	0	-	0	0
COc1cccc(NC(=S)N/N=C2/CCCCc3ccccc32)c1	0	13µM	0	28µM	0	0
O=C(Cc1cccs1)N/N=C/C=C/c1ccccc1	0	0	0	?	?	?
Cc1cccc(C(=O)Nc2ccc(S(=O)(=O)Nc3nc(C)cc(C)n3)cc2)c1	-	0	0	-	0	0
CCOC(=O)N/N=C/c1cccc(Cl)c1Cl	0	21µM	0	?	0	0
COc1ccc(NC(=O)/C(C#N)=C/c2ccc(-c3ccc(Cl)c(C(=O)O)c3)o2)cc1	-	0.477µM	?	-	3.55µM	?
O=C1/C(=C/c2cccs2)COc2ccccc21	?	1.3µM	?	0	0	0
COc1ccc2c(c1)C(=O)[C@@H](OC(=O)NCCOc1ccccc1)[C@H](c1ccc(OC)c(Br)c1)O2	0	-	-	0	-	-
COCCNC(=O)Cn1cc(/C=N/NC(=O)c2ccc(Oc3ccc(O)cc3)cc2)c2ccccc21	0	11µM	0	0	0	0
N#C/C(C(=O)N1CCCCC1)=C1\Nc2ccccc2S1	0	11µM	?	18µM	2.8µM	?
CC(=O)Nc1nc2ccccc2[nH]1	0	0	0	0	0	0
O=C(Nc1cccc(Cl)c1N1CCCCC1)c1ccc2c(c1)OCCO2	0	0	0	0	0	0
CCCCN(C(=O)NC(=O)Nc1nc2ccc(OC)cc2s1)S(C)(=O)=O	0	24µM	8.2µM	22µM	?	?
O=[N+]([O-])c1ccccc1-c1ccc(C(=S)N2CCCC2)o1	0	21.3µM	0	11.2µM	2.82µM	?
CCOC(=O)Cc1csc(NC(=O)c2cccc(OC)c2)n1	0	?	0	0	0	0
COc1ccc(-c2ccnc3nc(N4CCN(c5ccccc5)CC4)nn23)cc1	0	0	0	0	0	0
CCOC(=O)C1CCCCN1S(=O)(=O)c1csc(C(N)=O)c1 (stereo not given)	-	0	-	-	-	-
N#C/C(=C\c1cccs1)C(=O)c1ccccc1	-	15µM	0	-	0	0
COc1ccc(-c2cc3onc(-c4c(Cl)cccc4Cl)c3c(=O)n2C)cc1	-	?	0	-	0	0
O=C(Nc1ccccc1N1CCCC1)c1cc2ccccc2o1	0	7.6µM	0	22µM	0	?
COc1ccc(-n2nc(C(=O)NCC(=O)N3CCN(c4ccccc4OC)CC3)c3ccccc3c2=O)cc1OC	-	3.79µM	0	-	0	0
